HepG2 viability: qHTS for Inhibitors of TGF-b: Cytotox Counterscreen. HepG2 CAGA-GFP viability, ATP luminescence, 18 h. Potency, µM (series often up to 46.1 µM), inactives show at the highest dose activity change, negative = cytotoxicity, usual class: cytotoxic. 0.76% of 410,000 active. AID 588856, 2011; note: potency is the fitted concentration of half-maximal effect
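HepG2 CAGA-GFP cells (1000/well, DMEM with 1% FBS) received compound, then TGF-beta at 500 pg/mL final, and were incubated 18 hours at 37 degrees C. Viability was read by CellTiter-Glo luminescence. Media-only wells were set as complete cell-killing and DMSO as no toxicity.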
D3 ag: qHTS of D3 Dopamine Receptor Agonist: qHTS | AID 652048, 2013 | 0.58% of 410,000 active | D3R DiscoveRx beta-arrestin cells, luminescence, 90 min | max activation, % | D(3) dopamine receptor (Homo sapiens), P35462; in the data active = max activation above about 30%; note: 0% is about no effect
Target sequence (P35462 whole entry, looked up): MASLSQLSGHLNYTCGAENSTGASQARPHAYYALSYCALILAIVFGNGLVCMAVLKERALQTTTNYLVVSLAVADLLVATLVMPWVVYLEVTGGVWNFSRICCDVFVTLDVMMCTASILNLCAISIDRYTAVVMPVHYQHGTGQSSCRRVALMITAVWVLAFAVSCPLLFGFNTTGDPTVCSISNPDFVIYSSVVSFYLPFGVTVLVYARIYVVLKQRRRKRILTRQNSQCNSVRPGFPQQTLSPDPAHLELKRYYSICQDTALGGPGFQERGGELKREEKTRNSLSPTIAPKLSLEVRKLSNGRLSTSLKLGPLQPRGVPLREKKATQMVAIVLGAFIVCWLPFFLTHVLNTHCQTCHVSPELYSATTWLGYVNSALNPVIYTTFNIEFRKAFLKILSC
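Agonist mode: compounds and dopamine controls were applied to plated cells for 90 min at 37 degrees C after an overnight attachment at 1500 cells/well. Luminescent read-out followed 30 - 60 minutes at room temperature with DiscoveRx detection reagent.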
TGFb SMAD3 inh: qHTS for Inhibitors of TGF-b | Potency, µM (series often up to 46.1 µM), for inactives: at the top dose activity, negative = inhibition, actives largely listed as inhibitors | 1.2% of 410,000 active | HepG2 CAGA-GFP TGF-b/SMAD3 reporter, GFP fluorescence, 18 h; TGF-beta stimulated, 500 pg/mL final; note: potency is the fitted concentration of half-maximal effect; % is set by controls: 0 for no effect and ±100 for the full control effect; nearly all actives have a fitted effect of over 65% in size
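Cell-based qHTS in HEPG2 carrying a CAGA-GFP Smad reporter; compounds added before 500 pg/mL final TGF-beta, 18 h incubation at 37 degrees C, GFP fluorescence quantified per cell by imaging cytometry.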
D3 antag: qHTS of D3 Dopamine Receptor Antagonist: qHTS | D3R cells, DiscoveRx beta-arrestin luminescence, antagonist mode; hits give low values | max response, negative = inhibition, % | AID 652054, 2013 | 2.5% of 360,000 active | D(3) dopamine receptor (Homo sapiens), P35462; in the data active = max response below about -50%; inconclusive = no clear call, values can overlap the other calls; note: % is set by controls: 0 for no effect and ±100 for the full control effect
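Cells expressing the human receptor were seeded at 1500 cells/well, incubated overnight at 37 degrees C in 5% CO2, then exposed to library compounds with dopamine controls for 90 minutes at 37 degrees C before luminescent detection.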
S2 tox: Viability Counterscreen for Primary qHTS for Inhibitors of ATXN expression; Potency, µM (doses to about 56.7 µM), hits mostly cytotoxic; 0.49% of 400,000 active; S2 cells (HEK-293 line with an ATXN2-luciferase reporter) viability, CellTiter-Fluor protease fluorescence, 24 h; AID 651635, 2014; note: potency is the fitted concentration of half-maximal effect; nearly all actives have a fitted effect of over 40% in size
ATXN2 expr inh: Primary qHTS for Inhibitors of ATXN expression; HEK-293 ATXN2-luciferase reporter, luminescence, 24 h; AID 1745845, 2022; Potency, µM (highest dose often 57 µM), without a hit: at the highest dose activity change, negative = inhibition, usual class: inhibitors; 0.72% of 360,000 active; note: potency is the fitted concentration of half-maximal effect; % is set by controls: 0 for no effect and ±100 for the full control effect; nearly all actives have a fitted effect of over 55% in size
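qHTS (up to 57 uM final) was run with 24 h compound exposure of reporter cells at 37 °C. Each well was multiplexed: SteadyGlo luminescence measured ATXN2-luciferase expression after a fluorogenic Gly-Phe-AFC viability readout (25 uM final).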
Numbers without * were called inactive. Sampled rows, rich in hits. Any-hit rate of the full collection: about 4.8%. Unless noted, calls come from the whole dose curve; as a rule, active = well fitted curve in the direction sought with a large enough effect; inconclusive = small, poorly fitted or top-dose-only effect, or another doubt; inactive = no such curve, though single readings can be large; an effect the other way counts as inactive or inconclusive.

How did COc1cccc(NC(=O)C2CCCN(S(=O)(=O)c3ccc4[nH]c(=O)ccc4c3)C2)c1 (configuration not stated) do in these assays?
HepG2 viability: 5.6%; D3 ag: 2.5; TGFb SMAD3 inh: -4.0%; S2 tox: inactive; ATXN2 expr inh: 7.2%

What do the screens show for `CCC(=O)NC(c1cc(Cl)c2cccnc2c1O)C1CC1` (configuration not stated)?
HepG2 viability: -22.8%; TGFb SMAD3 inh: 2µM*; S2 tox: inconclusive; ATXN2 expr inh: inconclusive

How did Cc1ccc(S(=O)(=O)NCc2ccccc2)cc1 do in these assays?
HepG2 viability: -2.4%; D3 ag: 9.3; TGFb SMAD3 inh: 1.4%; D3 antag: 9.6; S2 tox: inactive; ATXN2 expr inh: 3.1%

Results for COCCn1nnnc1C(c1cccc(C#N)c1)N1CCCCCC1 (configuration not stated) ?
HepG2 viability: -16.7%; D3 ag: -1.6; TGFb SMAD3 inh: -13.6%; D3 antag: -74.6*; S2 tox: inactive; ATXN2 expr inh: 4.1%

How did COc1cccc(CC2(CO)CCN(Cc3cn(C)nc3C)CC2)c1 do in these assays?
HepG2 viability: -28.2%; D3 ag: -10.4; TGFb SMAD3 inh: -17.1%; D3 antag: 1.4; S2 tox: inactive; ATXN2 expr inh: -5.4%

What do the screens show for `CN1CCN(C2Cc3cc(Cl)ccc3Sc3cc(F)ccc32)CC1` (configuration not stated)?
HepG2 viability: -99.5%; D3 ag: -54.2; TGFb SMAD3 inh: inconclusive; D3 antag: -93.5*; S2 tox: inconclusive; ATXN2 expr inh: inconclusive

How did O=C(CCl)Nc1cc(S(=O)(=O)N2CCCCCC2)ccc1Cl do in these assays?
HepG2 viability: -14.4%; D3 ag: 0.2; TGFb SMAD3 inh: 3.0%; D3 antag: -2.4; S2 tox: 17.8µM*; ATXN2 expr inh: inconclusive

Results for COc1cc(Nc2nc3ccccc3nc2NS(=O)(=O)c2ccc(NC(=O)c3ccc(C)c(OC)c3)cc2)cc(OC)c1 ?
ATXN2 expr inh: 5.5%

Results for Cc1ccccc1N=Nc1ccc(O)c2ncccc12 ?
HepG2 viability: -3.0%; D3 ag: -4.4; TGFb SMAD3 inh: -13.9%; D3 antag: -116.8*; S2 tox: inactive; ATXN2 expr inh: inconclusive

What do the screens show for `O=C(c1ccccc1)N1CCN(Cc2ccc3c(c2)OCO3)CC1`?
HepG2 viability: 8.7%; D3 ag: -25.0; TGFb SMAD3 inh: 12.1%; D3 antag: -78.4*; S2 tox: inactive; ATXN2 expr inh: -2.2%

What do the screens show for `CC1CC(=O)NN=C1c1ccc(NCC(C)(C)NCC(O)COc2cc(Cl)ccc2C#N)cc1` (configuration not stated)?
S2 tox: inactive; ATXN2 expr inh: 10.8%

How did CCC(=O)NC(c1cc(Cl)c2cccnc2c1O)C(C)C (configuration not stated) do in these assays?
HepG2 viability: -42.3%; TGFb SMAD3 inh: 2.82µM*; S2 tox: inconclusive; ATXN2 expr inh: 7.08µM*

Results for CN(C)c1ccc(-c2ccnc3c2CC(C)(C(=O)NCCc2ccccc2)O3)cc1 (configuration not stated) ?
HepG2 viability: -11.7%; D3 ag: -3.7; TGFb SMAD3 inh: 62.6%; D3 antag: -8.1; S2 tox: inactive; ATXN2 expr inh: 2.7%

Results for CC(C)c1c(C(=O)Nc2ccccc2)c(-c2ccccc2)c(-c2ccc(F)cc2)n1CC[C@H](O)C[C@@H](O)CC(=O)O ?
ATXN2 expr inh: 18.5%

Results for Cc1nnsc1-c1onc(C)c1C(=O)Nc1cc(Cl)cc(Cl)c1 ?
HepG2 viability: -60.5%; D3 ag: 2.3; TGFb SMAD3 inh: 15.8µM*; D3 antag: 19.8; S2 tox: inconclusive

Bioassay records deposited in PubChem BioAssay by National Center for Advancing Translational Sciences (NCATS).
